Where “and” joins values, the source holds several entries; their conditions need not be identical. Equal values may be shown once. The campaign covered roughly 5,500 compounds. About 2,000 (36%) were called active. About 18% were inconclusive and are not listed. Rule as the data show it: active = normalized growth mostly below about 0.91 (no sharp cut-off); inconclusive = no clear call, values can overlap the other calls; inactive = mostly above about 0.92. Some of the results follow.
Experiment: chemical genetic growth profiling, strain panel (AID 1159580);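 also: tested at 20 µM; growth read once vehicle control cultures reached saturation at 30 °C; 1 = growth at the plate median or of vehicle wells; lower values mean less growth of the strain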
Conditions: S. cerevisiae deletion strains, growth OD

Measured: normalized growth

CN1C(CC(=O)c2ccccc2)CCCC1CC(O)c1ccccc1 (configuration not stated)
inactive: locus YAL013W, strain DEP1, active compounds read low 1.01 | locus YAL021C, strain ccr4, active compounds read low 0.974 | locus YAL026C, strain drs2, active compounds read low 0.976 | locus YAL030W, strain snc1, active compounds read low 0.977 | locus YBL061C, strain skt5, active compounds read low 0.976 | locus YBR009C, strain hhf1, active compounds read low 0.972 | locus YBR021W, strain FUR4, active compounds read low 1.02 | locus YBR023C, strain chs3, active compounds read low 0.977 | locus YBR171W, strain sec66, active compounds read low 0.989 | locus YBR229C, strain ROT2, active compounds read low 1.01 | locus YBR231C, strain swc5, active compounds read low 0.978 | locus YBR279W, strain paf1, active compounds read low 0.984 | locus YCL011C, strain gbp2, active compounds read low 0.966 | locus YCL016C, strain dcc1, active compounds read low 0.978 | locus YCL029C, strain bik1, active compounds read low 0.968 | locus YCL061C, strain MRC1, active compounds read low 0.993 | locus YCL069W, strain vba3, active compounds read low 0.982 | locus YCR088W, strain abp1, active compounds read low 0.984 | locus YDL005C, strain med2, active compounds read low 0.98 | locus YDL035C, strain GPR1, active compounds read low 1.01 | locus YDL040C, strain nat1, active compounds read low 0.976 | locus YDL074C, strain BRE1, active compounds read low 1.01 | locus YDL101C, strain DUN1, active compounds read low 1.01 | locus YDL134C, strain PPH21, active compounds read low 1.01 | locus YDL185W, strain tfp1, active compounds read low 0.992 | locus YDL192W, strain arf1, active compounds read low 0.991 | locus YDR001C, strain nth1, active compounds read low 0.979 | locus YDR069C, strain doa4, active compounds read low 0.999 | locus YDR101C, strain arx1, active compounds read low 0.97 | locus YDR137W, strain rgp1, active compounds read low 0.918 | locus YDR150W, strain NUM1, active compounds read low 1.02 | locus YDR159W, strain sac3, active compounds read low 0.959 | locus YDR162C, strain NBP2, active compounds read low 1.01 | locus YDR195W, strain ref2 0.928 | locus YDR297W, strain sur2, active compounds read low 0.98 | locus YDR318W, strain mcm21, active compounds read low 0.994 | locus YDR334W, strain swr1, active compounds read low 0.975 | locus YDR335W, strain msn5, active compounds read low 0.986 | locus YDR388W, active compounds read low 0.975 | locus YDR392W, strain spt3, active compounds read low 0.934 | locus YDR502C, strain sam2, active compounds read low 0.98 | locus YEL003W, strain gim4, active compounds read low 0.991 | locus YEL037C, strain rad23, active compounds read low 0.984 | locus YEL061C, strain CIN8 (second series), active compounds read low 0.966 | locus YEL061C, strain CIN8, active compounds read low 1.01 | locus YER015W, strain faa2, active compounds read low 0.989 | locus YER016W, strain bim1, active compounds read low 0.98 | locus YER110C, active compounds read low 0.981 | locus YER111C, strain swi4, active compounds read low 0.98 | locus YER155C, strain BEM2 (second series), active compounds read low 0.982 | locus YER155C, strain BEM2, active compounds read low 1.01 | locus YER167W, strain BCK2, active compounds read low 1.02 | locus YFR010W, strain ubp6, active compounds read low 0.967 | locus YGL078C, strain dbp3, active compounds read low 0.977 | locus YGL086W, strain mad1, active compounds read low 0.997 | locus YGL167C, strain pmr1, active compounds read low 0.963 | locus YGL173C, strain kem1, active compounds read low 0.982 | locus YGL227W, strain vid30, active compounds read low 0.962 | locus YGL240W, strain doc1, active compounds read low 0.981 | locus YGL248W, strain PDE1, active compounds read low 1.02 | locus YGL253W, strain hxk2, active compounds read low 0.991 | locus YGR078C, strain PAC10, active compounds read low 0.996 | locus YGR135W, strain pre9, active compounds read low 0.968 | locus YGR229C, strain SMI1, active compounds read low 0.967 | locus YGR252W, strain gcn5, active compounds read low 1 | locus YHR013C, strain ard1, active compounds read low 0.952 | locus YHR027C, strain rpn1, active compounds read low 0.973 | locus YHR030C, strain SLT2, active compounds read low 1.01 and 0.976 | locus YHR079C, strain IRE1 (second series), active compounds read low 0.985 | locus YHR079C, strain IRE1, active compounds read low 0.983 | locus YHR094C, strain hxt1, active compounds read low 0.988 | locus YHR129C, strain ARP1, active compounds read low 1.01 | locus YHR142W, strain chs7, active compounds read low 0.999 | locus YHR200W, strain rpn10, active compounds read low 0.989 | locus YIL066C, strain RNR3, active compounds read low 1.01 | locus YIL073C, strain SPO22, active compounds read low 1.02 | locus YIL125W, strain kgd1, active compounds read low 1 | locus YIR030C, strain dcg1, active compounds read low 0.993 | locus YJL092W, strain hpr5, active compounds read low 0.982 | locus YJL095W, strain BCK1 (second series), active compounds read low 0.979 | locus YJL095W, strain BCK1, active compounds read low 0.975 and 0.978 | locus YJL115W, strain asf1, active compounds read low 0.978 | locus YJL129C, strain trk1, active compounds read low 0.974 | locus YJL134W, strain LCB3, active compounds read low 1.01 | locus YJL154C, strain vps35, active compounds read low 0.97 | locus YJL164C, strain tpk1, active compounds read low 0.996 | locus YJL166W, strain qcr8, active compounds read low 0.984 | locus YJL168C, strain set2, active compounds read low 0.99 | locus YJL187C, strain SWE1 (second series), active compounds read low 0.996 | locus YJL187C, strain SWE1, active compounds read low 0.975 | locus YJR043C, strain POL32, active compounds read low 1 | locus YJR066W, strain TOR1, active compounds read low 0.935
